rCAG binder – r(CAG) repeat RNA binding; TO-PRO-1 dye displacement fluorescence; inhibition, % at 3 µM; hit rate 1.3% among 370,000; AID 651821;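 active means inhibition above the plate cutoff, the mean of all test compounds on that plate plus 3 SD, cut at about 35% in these data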;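 further: higher means more dye released from RNA so lower well fluorescence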
KLK7 zymogen act – proKLK7 (human) activation, primary screen; P49862; purified proKLK7, EDANS-DABCYL substrate fluorescence; 100% is mature enzyme control, 0% vehicle; activation, % at 7 µM; hit rate 0.9% among 370,000; AID 652039;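 active means activation above the mean of all tested compounds plus 3 SD, computed per campaign excluding outliers beyond control limits, cut at about 13% in these data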
Target sequence (P49862 whole entry, looked up): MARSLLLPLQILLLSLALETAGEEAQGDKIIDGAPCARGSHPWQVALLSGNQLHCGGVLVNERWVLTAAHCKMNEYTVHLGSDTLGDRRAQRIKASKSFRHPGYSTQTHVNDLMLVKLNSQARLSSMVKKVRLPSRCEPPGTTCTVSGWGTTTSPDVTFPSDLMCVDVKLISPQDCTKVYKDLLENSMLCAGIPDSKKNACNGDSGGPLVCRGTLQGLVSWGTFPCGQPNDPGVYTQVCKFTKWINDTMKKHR
ADAM17 inh – inhibits human ADAM17 | inhibition, % at 6.95 µM | recombinant ADAM17, EDANS/DABCYL FRET peptide cleavage | hit rate 0.83% among 370,000;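 active means inhibition above the mean of compounds lying between control limits plus 3 SD, set per campaign, cut at about 8.5% in these data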
ADAM10 inh – ADAM10 inhibition, QFRET primary screen; O14672; recombinant ADAM10, EDANS/DABCYL FRET peptide cleavage, 3 h; inhibition, % at 7 µM; hit rate 0.62% among 370,000; AID 720582;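 active means inhibition above a per-campaign cutoff equal to the mean of compounds falling between control-based bounds plus 3 SD, cut at about 20% in these data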
MPTP inh – blocks calcium-induced mitochondrial swelling; hit rate 1.4% among 360,000; AID 602449; inhibition, % at 10 µM; isolated mouse mitochondria, Ca2+ swelling absorbance, 30 min;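 active means inhibition of 50% or more, scaled per plate between neutral and stimulator controls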
Pemphigus Ab inh – inhibitors of pemphigus antibody binding to human desmoglein-3. hit rate 0.48% among 310,000. P32926. binding (percent of control), % at 10 µM. DSG3-coupled beads, scFv-anti-DSG3-GFP binding, flow cytometry; stronger effect = lower value;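 active means binding more than 3 SD below its plate's average and above zero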
ADAM10 confirm – confirmation of inhibitors of human ADAM10; shares compounds with ADAM10 inh; ADAM10 QFRET peptide cleavage, EDANS fluorescence; inhibition, % at 6.95 µM; hit rate 1% among 2,100; AID 743208;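 active means inhibition above about 20% chosen separately for each screening run, limit read from the data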
ADAM17 ctr – counter-screen for ADAM10 exosite inhibitors: inhibitors of human ADAM17; shares compounds with ADAM10 inh; ADAM17 QFRET peptide cleavage, EDANS fluorescence; inhibition, % at 6.95 µM; hit rate 0.5% among 2,100; AID 743214;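 active means mean triplicate inhibition above the solvent-only control wells' mean plus 3 SD, cut at about 12% in these data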
ADAM10 counter – ADAM10 inhibition, counter-screen for ADAM17 exosite hits. shares compounds with ADAM17 inh. recombinant ADAM10, EDANS/DABCYL FRET peptide cleavage, 3 h. inhibition, % at 6.95 µM. hit rate 47% among 2,900;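 active means mean inhibition over the triplicate runs exceeds the activity threshold set in the earlier primary screen, cut at about 20% in these data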
ADAM17 confirm – human ADAM17 inhibition, confirmation; shares compounds with ADAM17 inh; recombinant ADAM17, EDANS/DABCYL QFRET peptide cleavage; inhibition, % at 6.95 µM; hit rate 65% among 2,900;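 active means mean inhibition across replicates above the hit cutoff set in the primary screen, cut at about 8.5% in these data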
Numbers stand for hits; – = inactive; ? = inconclusive; · = no result given. Rows were chosen to be rich in hits. Some 4.7% of all compounds tested hit in one or more screens of this group.

SMILES	rCAG binder	KLK7 zymogen act	ADAM17 inh	ADAM10 inh	MPTP inh	Pemphigus Ab inh	ADAM10 confirm	ADAM17 ctr	ADAM10 counter	ADAM17 confirm
Cc1cc(C(=O)O[C@H]2CCC[C@]3(C(=O)N(Cc4ccccc4)c4ccccc43)[C@H]2NC(=O)CCc2ccccc2)no1	–	–	–	–	·	·	·	·	·	·
COC(=O)C1=C(C)N(Cc2cccc(C(F)(F)F)c2)C(=NCc2ccc(C(F)(F)F)cc2)NC1c1cccc(F)c1 (stereo not given)	–	–	9.4	21.1	·	·	–	–	22.4	12.3
Cc1cc(Cl)ccc1NC(=S)NC1CCCC1	–	–	–	–	–	–	·	·	·	·
COc1cc2oc(=O)cc(-c3ccc(-c4ccc(O)cc4)cc3)c2c(OC)c1OC	–	–	–	–	–	–	·	·	·	·
CC(C)(C)OC(=O)NCc1ccc(CNC(=O)c2[nH]cnc2C(=O)N[C@@H](Cc2ccccc2)C(=O)OC(C)(C)C)cc1	–	–	14.3	41.7	–	–	–	–	55.7	27.0
COC(=O)C1=C(C)N(Cc2cccc(C(F)(F)F)c2)C(=NCc2ccc3c(c2)OCO3)NC1c1ccccc1C(F)(F)F (stereo not given)	–	–	–	–	·	·	·	·	·	·
Cc1cc(NC(=O)c2c(F)cccc2Cl)n(-c2nc3ccccc3[nH]2)n1	–	–	10.3	29.7	–	–	–	–	39.7	16.7
COc1ccc([C@@H]2[C@@H]3C(=O)N(C(C)(C)C)C(=O)[C@@H]3[C@]3(CC(C)C)C(=O)N(c4cccc(Br)c4)C(=O)N23)cc1	–	–	10	27	–	–	–	–	23	16
CC(C)C[C@H](NC(=O)c1[nH]cnc1C(=O)N[C@@H](C)C(=O)OC(C)(C)C)C(=O)OC(C)(C)C	–	–	25	40	–	–	–	–	33	19
CCN(CC)S(=O)(=O)c1cc(NC(=O)C2CCN(c3ncnc4sc(C)c(C)c34)CC2)ccc1Cl	–	–	–	–	–	–	·	·	·	·
O=C(N/N=C/c1ccc(OCc2ccc(F)cc2)cc1)c1ccccc1	–	–	–	–	–	–	·	·	·	·
Cc1ccc(NC(=O)c2nc[nH]c2C(=O)N[C@H](C)c2ccccc2)cc1	–	–	13	20	–	–	–	–	20	11
Clc1ccc(-c2[nH]ncc2N=Nc2ccccc2)cc1	–	–	10.3	21.6	–	?	–	–	–	10.4
FC(F)(F)c1ccccc1-c1nc(-c2ccncc2)no1	–	–	–	–	–	–	·	·	·	·
COC(=O)c1ccc(Cn2c(C)c(C(=O)NCc3cccc([N+](=O)[O-])c3)sc2=O)o1	–	–	–	–	–	·	·	·	·	·
Cc1ccc(N(CC(O)CON=C2c3ccccc3-c3ccccc32)S(C)(=O)=O)cc1 (stereo not given)	–	–	12.4	21.5	–	–	–	–	21.5	14.2
CCOC(=O)c1cc2c(s1)-c1c(C)cccc1OC2	–	–	–	–	–	–	·	·	·	·
CCCCNC(=O)C[C@H]1C[C@@]2(C(=O)OC)C(=C[C@H](C(C)(C)C)O[C@@H]2C)N(Cc2cccc3ccccc23)C1=O	–	–	14.6	29.2	·	·	–	–	26.2	16.6
